Bioassay records deposited in PubChem BioAssay by National Center for Advancing Translational Sciences (NCATS).
NPC1 promoter act: qHTS Assay for NPC1 Promoter Activators; Potency, µM (top dose mostly 9.22 µM), for inactives: at the top dose activation, hits mostly activators; Huh7 NPC1 promoter luciferase reporter, 24 h; actives 2.4% (n = 320,000); also: % of control where 0% means no effect; nearly all actives have a fitted effect of over 60% in size
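Stably transfected Huh7 (NPC1 promoter→luciferase), 1500 cells/well in Opti-MEM + 10% FBS, 2 h settle, then compound 24 h at 37 °C. Luminescence after 10 min with Amplite reagent.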
Rab9 promoter act: qHTS Assay for Rab9 Promoter Activators; actives 2.8% (n = 320,000); Huh7 Rab9 promoter-luciferase reporter, luminescence, 24 h; AID 485297, 2010; Potency, µM (series often up to 9.22 µM), for inactives: at the top dose activation, negative = inhibition, hits mostly activators; also: % of control where 0% means no effect; nearly all actives have a fitted effect of over 60% in size
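Huh7 cells stably carrying Rab9 promoter–luciferase reporter, plated 1500 cells/well, compound added after 2 h and incubated 24 h at 37 °C; luciferase luminescence then read after 10 min with detection reagent.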
SMN2 splice up: qHTS Assay for Enhancers of SMN2 Splice Variant Expression. HEK293 SMN2-luciferase splicing reporter, luminescence, 30-36 h. Potency, µM (series often up to 46.1 µM), for inactives: at the top dose activity change, positive = activation, usual class: activators. actives 2.8% (n = 210,000); also: % of control where 0% means no effect; nearly all actives have a fitted effect of over 55% in size
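HEK293 cells carry an SMN2 minigene-luciferase reporter in which exon 7 inclusion puts luciferase in frame. Cells were seeded at 2000 cells/well, attached for 10-12 hours, then exposed to compounds for 30-36 hours at 37C before ONE-Glo luminescence.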
ELG1 genotoxic: qHTS screen for small molecules that induce genotoxicity in human embryonic kidney (HEK293T) cells expressing luciferase-tagged ELG1 | HEK293T ELG1-luciferase reporter, luminescence, 16 h | Potency, µM (series often up to 46 µM), for the others: at the highest dose activity change, positive = activation, usual class: activators | actives 1.3% (n = 330,000); also: % of control where 0% means no effect; nearly all actives have a fitted effect of over 60% in size
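16 hr compound incubation (37 °C, 5% CO2) of HEK293T cells carrying luciferase-tagged ELG1; luciferase then measured by ONE-Glo luminescence after 30 min at RT.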
ELG1 DNA repair: qHTS screen for small molecules that inhibit ELG1-dependent DNA repair in human embryonic kidney (HEK293T) cells expressing luciferase-tagged ELG1; Potency, µM (series often up to 46.1 µM), for the others: at the highest dose activity change, negative = inhibition, most hits filed as inhibitors; HEK293T ELG1-luciferase reporter, luminescence, 16 h; DNA damage induced by 5-fluorouridine; actives 2.3% (n = 330,000); AID 504467, 2011; also: % is scaled to controls: 0 for no effect and ±100 for the full control effect; nearly all actives have a fitted effect of over 55% in size
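Luminescence from the luciferase reporter, measured 30 min after ONE-Glo reagent at room temperature, was the read-out. Beforehand, 2,000 cells per well were exposed for 16 hr at 37 °C to 5-fluorouridine together with compound or vehicle.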
FLuc counter: qHTS profiling assay for firefly luciferase inhibitor/activator using purifed enzyme and Km concentrations of substrates (counterscreen for miR-21 project) | Luciferin 4-monooxygenase (Photinus pyralis), P08659 | purified FLuc, Km substrates, luminescence inhibition | Potency, µM (titrated, usually from 57.5 µM), without a hit: at the highest dose activity change, negative = inhibition, most hits filed as inhibitors | actives 6.9% (n = 360,000) | AID 588342, 2011;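 also: plate controls were vehicle for no effect and reference inhibitor for full effect; nearly all actives have a fitted effect of over 55% in size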
Target sequence (P08659 whole entry, looked up): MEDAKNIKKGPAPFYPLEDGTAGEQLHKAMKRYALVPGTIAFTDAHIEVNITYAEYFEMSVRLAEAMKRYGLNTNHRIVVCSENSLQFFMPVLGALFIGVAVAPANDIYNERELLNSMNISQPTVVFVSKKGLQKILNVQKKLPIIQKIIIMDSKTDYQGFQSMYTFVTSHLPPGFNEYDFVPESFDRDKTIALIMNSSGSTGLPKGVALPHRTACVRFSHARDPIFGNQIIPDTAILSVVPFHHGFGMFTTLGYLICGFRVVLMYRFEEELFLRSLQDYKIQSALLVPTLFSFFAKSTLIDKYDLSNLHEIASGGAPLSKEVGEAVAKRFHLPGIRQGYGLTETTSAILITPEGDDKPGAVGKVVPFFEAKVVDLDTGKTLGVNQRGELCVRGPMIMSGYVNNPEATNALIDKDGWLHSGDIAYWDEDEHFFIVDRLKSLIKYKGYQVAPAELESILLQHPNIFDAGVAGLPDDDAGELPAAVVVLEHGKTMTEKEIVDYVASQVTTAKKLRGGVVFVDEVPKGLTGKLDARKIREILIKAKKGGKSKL
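Purified P. pyralis luciferase (10nM final) with 10uM D-luciferin and 10uM ATP (Km levels) in 50mM Tris acetate pH 7.5, 10mM Mg acetate, 0.01% Tween-20, 0.05% BSA; qHTS 6-point titration, ~60 µM downward; luminescence read.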
* hit, by the source's call; ? = inconclusive; . = no result shown; [ ] = remark or other dose. A selection: hits, their analogues and other compounds. The true share with any hit is near 9.4%. Calls follow the shape of the dose curve; as a rule, active = well fitted curve in the direction sought with a large enough effect; inconclusive = small, poorly fitted or top-dose-only effect, or another doubt; inactive = no such curve, though single readings can be large; an effect the other way counts as inactive or inconclusive. Potency is read from the fitted curve at half-maximal effect.

SMILES | NPC1 promoter act | Rab9 promoter act | SMN2 splice up | ELG1 genotoxic | ELG1 DNA repair | FLuc counter
Fc1ccc(N2CCN(Cc3cccn3-c3nnc(N4CCN(C5CCCCC5)CC4)s3)CC2)cc1 | . | . | . | . | . | 4.4%
O=C(NCCO)c1cc2ccccc2cc1O | 2.0% | 0.7% | 5.8% | -3.1% | -2.6% | -13.9%
CN1CCN(C(c2ccc(F)cc2)c2sc3nc(-c4ccco4)nn3c2O)CC1 (stereo not given) | . | . | . | . | . | 2.5%
Cc1ccc(C2=N/C(=C\c3cccs3)C(=O)N2Nc2ccccc2)cc1 | -0.2% | 14.9% | -1.4% | -2.0% | 14.6µM* | -19.8%
c1ccc(-n2cnc3cc(NCc4cccs4)ccc32)cc1 | ? | 1µM* | 17.3% | ? | ? | 2.13µM*
COc1cc(OC)c(C(=O)N/N=C/c2ccoc2)cc1OC | -0.5% | 7.3% | . | ? | -4.2% | -7.8%
COc1ccc(C(=O)N/N=C\c2ccoc2)cc1 | ? | 25.8% | . | ? | ? | 19µM*
CCOc1cc(/C=N/Nc2nncc(-c3ccccc3)n2)ccc1O | -4.0% | 0.5% | -16.8% | -13.0% | ? | -1.8%
CC(C)(C)n1nnnc1CN1CCN(C(c2ccccc2)c2ccccc2)CC1 | -12.4% | -6.2% | . | -26.9% | 18.4µM* | 5.0%
COC(=O)c1cccc(NC(=O)/C=C/c2cccc([N+](=O)[O-])c2)c1 | 18.0% | ? | -20.1% | 0.4% | ? | ?
C=CCSc1nnc(-c2ccc(Cl)cc2Cl)o1 | 0.708µM* | 0.447µM* | ? | ? | ? | 1.35µM*
CN(C(=O)Cn1c(=O)n(CCC(=O)NCc2ccc3c(c2)OCO3)c(=O)c2sccc21)c1ccccc1 | . | . | -3.2% | . | . | 3.2%
COC(=O)c1ccc(-c2nc3cc(N)ccc3o2)cc1 | 21.6% | ? | ? | ? | ? | 1.2µM*
Cc1cc(NC(=O)NCc2ccc3c(c2)CCN3C(=O)c2ccccc2)ccc1Br | . | . | . | . | . | -15.2%
CCOc1ccc(C(=O)CSc2nnc(N)s2)cc1 | 2.51µM* | 3.16µM* | 11.6% | ? | ? | 13.5µM*
Oc1ccc(Cl)cc1-c1cc(-c2ccco2)[nH]n1 | 27.8% | 25.6% | 2.8% | -3.6% | ? | 19µM*
CCN(CC)S(=O)(=O)c1ccc(C)c(C(=O)Oc2cccc(-c3cnc4ccccc4n3)c2)c1 | ? | ? | 17.8µM* | 15.0% | ? | -0.2%
Cc1cccc2cc(-c3nc4ccc(C(=O)O)cc4[nH]3)c(=O)oc12 | ? | ? | . | ? | ? | 0.426µM*
C=CCn1cccc(/C=C/C(=O)c2ccc(C(C)(C)C)cc2)c1=S | -1.4% | -8.2% | -104.1% | -18.9% | ? | 13.5µM*
O=C(COc1ccc([N+](=O)[O-])cc1)N1CCN(c2nnc(-c3ccccc3)c3ccccc23)CC1 | -2.6% | -7.4% | . | -0.5% | -12.7% | 3.1%
O=C(Nc1cccc(C(=O)O)c1)/C(=C\c1ccccc1)NC(=O)c1ccccc1 | -1.3% | ? | -2.2% | -1.6% | 17.2% | -10.1%
CC(=O)c1sc(-c2ccc(Cl)cc2)cc1N | 4.4% | 13.2% | . | ? | 15.3% | ?
Cc1ccc(CN2CC(C(=O)Nc3cc(C)ccn3)CC2=O)cc1 (stereo not given) | 0.0% | -0.2% | . | 16.4µM* | ? | 12µM*
CCc1ccc(-n2nc(C)c3c(C)cc(=O)n(CC(=O)NCc4ccc(C)cc4)c32)cc1 | . | . | . | . | . | -0.3%
CC[C@](N)(C(=O)O)C(C)C | . | . | 1.3%[9.22 µM] | . | . | .
COc1ccc(C(=O)c2c(N)c(C(=O)Nc3ccccc3Cl)c3ccccn23)cc1 | . | . | -6.4% | . | . | -5.9%
CCc1cccc(C)c1NC(=O)c1cc(S(=O)(=O)N(Cc2ccc(C(=O)OC)cc2)Cc2ccc(OC)c(OC)c2)ccc1F | . | . | . | . | . | 5.3%
Cc1ccc2oc(-c3ccc(C)c(NC(=O)c4ccc(-c5ccccc5[N+](=O)[O-])o4)c3)nc2c1 | . | . | -24.4% | . | . | 10.7µM*
